The results in this text go back to paper PMC9574860, “Chemical Toolkit for PARK7: Potent, Selective, and High-Throughput” (Journal of Medicinal Chemistry, 2022).

Structures are written as SMILES. Hit rate of the full screen: of about 7,900 compounds, about 400 (5.1%) showed an effect of 50% or more. The list comes from a sample in which strong results are over-represented; it also holds similar structures and randomly drawn compounds.

Parkinson's disease protein 7 (PARK7/DJ1), sequence (Q99497 whole entry, looked up, the tested form may be a part): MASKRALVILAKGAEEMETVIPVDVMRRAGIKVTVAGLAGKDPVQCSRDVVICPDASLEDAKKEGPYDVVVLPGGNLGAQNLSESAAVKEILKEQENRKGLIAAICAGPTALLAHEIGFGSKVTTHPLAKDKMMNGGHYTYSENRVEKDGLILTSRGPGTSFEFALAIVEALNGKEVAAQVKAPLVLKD

The assay deals with Parkinson's disease protein 7 (PARK7/DJ1) (human, UniProt Q99497). Put plainly: primary screen, percent inhibition; read as competition with a fluorescent probe by fluorescence polarization; higher = more effect of the substance. The following applies: 100 µM. The method, then:
The screen was conducted using the conditions as described above in 1536-well plates (Corning 3724) with a reaction volume of 8 μL per well. The compound library containing 7887 covalent fragments was purchased at Enamine Ltd. and received as 100 mM DMSO stocks in 384 well LDV Echo plates (Labcyte LP-0200). Stock solutions of 0.26 μM PARK7 and 80 nM JYQ-107 were prepared. Using a Labcyte Echo550 acoustic dispenser, 8 nL of the DMSO stock solution of the library compounds was transferred from the source plates into the empty 1536-well screening plates to obtain a 100 μM final compound concentration. Next, PARK7 (6 μL, final concentration 0.2 μM) was dispensed using a Biotek MultiflowFX liquid dispenser and incubated for 2 h, followed by dispensing the probe JYQ-107 (2 μL, final concentration 20 nM). After 2 h incubation, the FP signal was recorded on a BMG Labtech PHERAstar plate reader (λex/em 480/520 nm). The relative loss of FP signal compared with reference controls was used to calculate the remaining enzyme activity.
For the molecule `Cc1cc(C(=O)CCl)c(C)n1-c1ccc(F)cn1`, the Inhibition % is given as 5.68%. To `Cc1cc(C(=O)CCl)c(C)n1C1CCS(=O)(=O)C1` (stereo not shown) belongs 35.7%; to `Cc1nn(-c2ccccc2)c(O)c1C(=O)CCl`, 64.4%. To `CC(C)(C)C(=O)NNS(=O)(=O)c1ccc(S(=O)(=O)F)cc1` belongs 6.55%.

For `CCOC(=O)C1CCN(C(=O)CCl)CC1`, the Inhibition % came out at 19.7%.

Turning to `CCN(CC)S(=O)(=O)c1cc(NC(=O)CCl)ccc1C`, the Inhibition % is on record as 7.16%. In the case of `C=CC(=O)N1CCNC(=O)C1`, the Inhibition % is recorded as 11.3%. For `C=CC(=O)N1CCC(c2ccnn2C)CC1`, the Inhibition % stood at 4.28%. To `CC(C#N)NS(=O)(=O)c1cccc(S(=O)(=O)F)c1` (stereo not shown) belongs 102%.

Turning to `O=C(CCl)C1CCCN1C(=O)C(F)(F)F` (stereo not shown), the Inhibition % was determined as 80.8%. With `CC1(C)OB(c2c(Cl)cccc2Cl)OC1(C)C`, the Inhibition % was 1.49%. In the case of `CN1CCC2(CCCN2C(=O)c2cccc(S(=O)(=O)F)c2)CC1`, the Inhibition % amounted to 10.6%. As to `O=C(CS)Nc1ccc(F)cc1`, the Inhibition % is 5.25%. For the molecule `Cc1nc(C#N)[nH]c1C`, the Inhibition % turned out to be 3.54%.

Turning to `Cc1ccc(Sc2ccc(NC(=O)CCl)cc2)c(C)c1`, the Inhibition % is reported as 25.5%.

As for `Nc1cccnc1S`, the Inhibition % is recorded as 101%. Take `NC(=O)CCc1ccc(C(=O)CCl)cc1`: the Inhibition % came out at 82.5%.

For `Cc1ccc(S(=O)(=O)N2CCCCC2C2OCCO2)cc1` (stereo not shown), the Inhibition % is reported as 3.92%.

In the case of `CC(C)(C(=O)CCl)N1C(=O)c2ccccc2C1=O`, the Inhibition % was 5.76%. As to `Cc1cccc(NC(=O)NC2C(=O)OCC2(C)C)n1` (stereo not shown), the Inhibition % turned out to be 7.98%. To `O=S(=O)(F)c1ccc(S(=O)(=O)Nc2ncccc2Cl)cc1` belongs 32.9%; to `C=CC(=O)NCc1ccc2c(c1)CCO2`, 9.41%; to `O=S(=O)(F)CCn1nnc2ccccc21`, 8.8%.

As to `O=C(Cc1ccc(S(=O)(=O)F)cc1)NC1CCCC1`, the Inhibition % is 2.81%. For the molecule `COc1ccccc1CNC(=O)CCl`, the Inhibition % was 28%.

Turning to `N#CC(c1ccccc1)N1CCN(C(=O)CCl)CC1` (stereo not shown), the Inhibition % amounted to 18.3%.

Turning to `Cc1nc(S)c(C#N)cc1C(=O)Nc1ccccc1`, the Inhibition % came out at 10.1%. `Cc1ccccc1N1CCN(C(=O)n2ccnc2)CC1`: the Inhibition % came to 8.38%.

For `C=CC(=O)NCc1ccc2c(c1)OCO2`, the Inhibition % stood at 11.2%.

As for `C=CC(=O)N1CCN(c2ccc(OC)cn2)CC1`, the Inhibition % came to 5.59%. To `COC(=O)C1CC(S(=O)(=O)F)CN1C(=O)C1CCOCC1` (stereo not shown) belongs 9.64%; to `Cc1cc(C(=O)CCl)c(C)n1-c1ccon1`, 82.8%; to `C=CC(=O)N1C[C@H](F)C[C@H]1C(=O)N1CCOCC1`, 10.5%. As for `O=C(O)c1ccc(CCCl)cc1`, the Inhibition % amounted to 8.12%. Turning to `O=C(O)c1ccc(S(=O)(=O)F)c(Cl)c1`, the Inhibition % was 94.7%. Regarding `Cc1noc(C)c1Cn1c(-c2ccccn2)noc1=O`, the Inhibition % came to 0.962%. `COc1ccc(N2CCN(CC3CO3)CC2)cc1` (stereo not shown): the Inhibition % worked out at 12.9%. Turning to `C=CC(=O)N1CCc2c(F)cccc2C1`, the Inhibition % is given as 6.26%.

Regarding `CC1(C)OB(c2cnc3ccnn3c2)OC1(C)C`, the Inhibition % is reported as 5.87%. Turning to `Cn1cc(NS(=O)(=O)C=Cc2ccccc2Cl)cn1`, the Inhibition % worked out at 28.6%. Take `CCn1cc(NS(=O)(=O)C=Cc2ccccc2)cn1`: the Inhibition % was 81.4%. Take `CC1(C)OC1c1ccccc1` (stereo not shown): the Inhibition % is recorded as 13.4%. Turning to `C=CC(=O)NC1COc2cc(F)cc(F)c21` (stereo not shown), the Inhibition % turned out to be 3.21%. As to `O=c1onc(-c2ncccn2)n1Cc1ccc(Cl)s1`, the Inhibition % is on record as 2.32%. Consider `C=CC(=O)NCC1CCCSC1` (stereo not shown), for which the Inhibition % is recorded as 13.8%. Regarding `CCNS(=O)(=O)c1ccc(B2OC(C)(C)C(C)(C)O2)c(C)c1`, the Inhibition % is reported as 5.32%.

In the case of `O=C(CCl)Nc1ccc(F)c(Cl)c1`, the Inhibition % came to 21.3%. Turning to `O=C(CCl)c1ccc(O)c(O)c1`, the Inhibition % came out at 75.1%. `CN(C)S(=O)(=O)c1ccc(NC(=O)CCCl)cc1`: the Inhibition % is listed as 7.94%. Consider `C=CC(=O)N1CCOC(c2ccccc2)C1` (stereo not shown), for which the Inhibition % is reported as 4.98%. To `N#Cc1ncccc1S(N)(=O)=O` belongs 6.94%. Next, `O=S(=O)(F)c1ccc(S(=O)(=O)F)cc1`: 7.58%; `Cc1ccc(-n2cc(SC(=O)N(C)C)cn2)cc1`: 6.2%; `O=C(CCl)NC1CCOCC1`: 10.5%. Consider `C=CC(=O)NCC1CCC2(COC(C)C2)O1` (stereo not shown), for which the Inhibition % came to 2.62%. Take `C=CC(=O)NC1C2CCOC2C12CCCC2` (stereo not shown): the Inhibition % is listed as 5.2%. Take `O=C1OCCC1N1CCOC(c2ccc(Cl)cc2)C1` (stereo not shown): the Inhibition % is listed as 7.62%. Take `O=C(CN1CCSC1=O)Nc1ccc2[nH]ncc2c1`: the Inhibition % was 60.9%.

As to `N#CCc1ccc(NC(=O)CCl)cc1`, the Inhibition % was determined as 88.8%.

With `CSc1ccc(CN(C)C(=O)CCl)cc1`, the Inhibition % was determined as 14.4%. With `Cc1c(NC(=O)c2cccnc2S)cnn1CCC(C)C`, the Inhibition % was determined as 3.61%. In the case of `C=CC(=O)NC1C(C)C(OC)C12CCC2` (stereo not shown), the Inhibition % was found to be 50%.

As for `CCC(CSC)Nc1ccc(C#N)nc1` (stereo not shown), the Inhibition % is given as 11.4%. For `O=C(CCl)NC(=O)c1cccc([N+](=O)[O-])c1`, the Inhibition % worked out at 31.5%.

Regarding `CC1CCN(C(=O)C=Cc2cn(C)c(=O)n(C)c2=O)CC1`, the Inhibition % stood at 10.9%. For `Cc1nc(C#N)c(N)nc1Cl`, the Inhibition % is reported as 10.2%. `O=C(CCl)NCc1cccc(NC(=O)C2CC2)c1`: the Inhibition % worked out at 11.4%.

Regarding `O=S(=O)(F)c1ccccc1Br`, the Inhibition % was 44.3%.

In the case of `O=C(CCl)Nc1cccc(S(=O)(=O)N=C2CCCN2)c1`, the Inhibition % came out at 18.3%.

With `N#Cc1ccnc(S)c1`, the Inhibition % was 67%.

Turning to `O=C(CCl)NCCOc1cccc(Cl)c1`, the Inhibition % turned out to be 17.8%. As to `COc1ccc(S(=O)(=O)N(C)C)cc1NC(=O)CCl`, the Inhibition % is 20.4%.

Regarding `O=C(O)Cc1ccccc1CS`, the Inhibition % is on record as 89.6%. On to `CC(=O)c1ccc(NC(=O)CCl)cc1`, for which the Inhibition % is recorded as 45.4%.

As for `N#Cc1ncn(CC2CCCO2)n1` (stereo not shown), the Inhibition % is 1.91%. Turning to `Cl.O=C(CCl)Nc1cccnn1`, the Inhibition % is on record as 26.1%. To `O=S(=O)(F)c1cccnc1` belongs 17.7%; to `O=C(CCl)c1ccns1`, 95.1%; to `C=CC(=O)NCc1nnc(C2CC2)o1`, 6.84%. Regarding `CCN(C(=O)CCl)c1nc2ccccc2s1`, the Inhibition % is 24.6%. To `O=C(CCl)c1ccc(NC(=O)c2ccco2)cc1` belongs 90.6%; to `C=CC(=O)N1CCOc2ccccc21`, 9.1%; to `C=CC(=O)N1CCC(c2cccc(C(F)(F)F)c2)C1` (stereo not shown), 10.4%.

With `O=S(=O)(F)c1ccc(Cl)cc1`, the Inhibition % was 27%. As for `O=C(CCl)N1CCN(Cc2ccc3c(c2)OCCO3)CC1`, the Inhibition % is 15.8%. On to `C=CC(=O)N1CCOCC(C)C1` (stereo not shown), for which the Inhibition % came to 6.12%. Consider `CC1CC1C(=O)N1CCOC(CS(=O)(=O)F)C1` (stereo not shown), for which the Inhibition % stood at 11.8%.

On to `O=C(CCl)NCCc1ccc2c(c1)OCCO2`, for which the Inhibition % is 47.9%. Consider `CC1(C)OB(c2ccc(N)nc2)OC1(C)C`, for which the Inhibition % turned out to be 9.29%. Consider `Cc1ccc(NC(=O)CCl)cc1I`, for which the Inhibition % came out at 81.5%. Consider `CS(=O)(=O)NCCc1ccc(C(=O)CCl)cc1`, for which the Inhibition % was found to be 82.8%. As to `O=c1[nH]nc(-c2ccc(F)cc2)o1`, the Inhibition % is reported as 6.22%. As to `CCc1c(OC(=O)NC)noc1C`, the Inhibition % is given as 84.6%. Consider `C=CC(=O)N1CCc2nc(-c3ccccc3)sc2C1`, for which the Inhibition % is listed as 16.7%. To `CCOC1CC(c2nc(-c3cccc(B(O)O)c3)no2)C1` (stereo not shown) belongs -4.81%.

As to `CC(C)N(C)S(=O)(=O)c1ccc(NC(=O)CCl)cc1`, the Inhibition % is 83.8%. Take `COc1ccc(CN(C)C(=O)CCl)cc1`: the Inhibition % was 61.5%. In the case of `C=CC(=O)N(Cc1cccc(C)n1)Cc1cccc(C)n1.O=C(O)C(F)(F)F`, the Inhibition % is given as 8%. To `Cc1oncc1Cn1c(-c2ccncc2)noc1=O` belongs 59.3%. Regarding `Cc1ccc2oc(C#N)nc2c1`, the Inhibition % amounted to 9.34%. On to `O=c1c2ccccc2nc(S)n1CCS`, for which the Inhibition % worked out at 7.43%.

Take `O=C(CCCl)N1CCN(c2ccccn2)CC1`: the Inhibition % worked out at 12.9%. In the case of `C=CC(=O)NC(=O)NC12CC3CC(CC(C3)C1)C2`, the Inhibition % amounted to 3.27%.

Take `C=CC(=O)N1CCCC(CC#N)C1` (stereo not shown): the Inhibition % is recorded as 5.07%. `Cl.O=C(CCl)N1CCN(c2cnccn2)CC1`: the Inhibition % worked out at 55.6%. Turning to `O=C(NCC12CCCN1CCC2)c1cccc(S(=O)(=O)F)c1`, the Inhibition % is recorded as 86.4%. Next, `C=CC(=O)Nc1nc2cnccn2n1`: 23%. As to `O=S(=O)(C=Cc1ccc(Cl)cc1)NCC1CCCO1` (stereo not shown), the Inhibition % was found to be 6.48%. For `CCOC(=O)N1CCN(C(=O)CCl)CC1`, the Inhibition % was 67.8%. To `C=CC(=O)NC1CCN(C2CCOC2)CC1` (stereo not shown) belongs 22%; to `O=C1OCCC1Sc1nnc(-c2ccncc2)o1` (stereo not shown), 6.02%; to `CC(C#N)NS(=O)(=O)c1ccc(S(=O)(=O)F)cc1` (stereo not shown), 23.5%. On to `O=C(CCl)Nc1ccc(Cl)cc1F`, for which the Inhibition % is 49.7%. As to `N#Cc1nc(N2CC[C@H](O)C2)ccc1Cl`, the Inhibition % worked out at 9.73%. Next, `Cn1cc(NS(=O)(=O)c2ccc(S(=O)(=O)F)cc2)cn1`: 33%; `CCN(Cc1ccc2c(c1)OCO2)C(=O)CCl`: 9.14%.

With `N#Cc1nccn1Cc1ccc(F)cc1F`, the Inhibition % was found to be 68.3%. Next, `C=CC(=O)N1CCCC2(CCCOC2)C1` (stereo not shown): 11.3%; `Nc1cccnc1S(=O)(=O)F`: 81.4%; `N#Cc1cnc(OCC(F)(F)F)cn1`: 4.9%. On to `N#CC(=Cc1ccc(Cl)cc1)C(=O)Nc1ccncc1`, for which the Inhibition % is 2.9%. Next, `CN1CCCC(CCl)C1.Cl` (stereo not shown): 4.37%; `C=CC(=O)N1CCC(S(=O)(=O)NC(C)C)C1` (stereo not shown): 7.14%; `COc1ccc(C2CCCN2C(=O)n2ccnc2)cc1` (stereo not shown): 6.77%. As to `CC(c1ccc(F)cc1)N(C)C(=O)CCl` (stereo not shown), the Inhibition % is recorded as 96.3%.

Regarding `OB(O)c1ccc(OCc2ccc(Cl)cc2)cc1`, the Inhibition % stood at -0.814%. On to `C=CC(=O)N1CCN(c2ncnc3sc(C)cc23)CC1`, for which the Inhibition % was determined as 0.554%. Regarding `N#Cc1ncn(CC(=O)N2CCc3sccc3C2)n1`, the Inhibition % turned out to be 10.8%.

Take `C#CC(=O)Cc1ccccc1`: the Inhibition % amounted to 7.8%. For the molecule `Cc1ccc2ccccc2c1B(O)O`, the Inhibition % is on record as 0.986%.
